TRPM1 prom inh: reduces MITF-dependent TRPM1 promoter luciferase signal | SK-MEL-5 TRPM1 promoter luciferase, 24 h | inhibition, % at 12.5 µM | hit rate 0.83% among 330,000 | AID 488899;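 active = mean inhibition across replicates of 60% or more, whatever share of single replicates reaches that level; inconclusive = some that reach 60%, reason not given; inactive = mean inhibition across replicates below 60%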
LMP1 NFkB inh: reduces LMP1-driven NF-kappaB luciferase signal; inhibition, % at 12.5 µM; LMP1-induced NF-kappaB luciferase reporter cells, luminescence; AID 504558; hit rate 0.69% among 350,000; in the data active = inhibition above about 41%; inconclusive = no clear call, values can overlap the other calls;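 also: 0% = neutral control wells and 100% = reference inhibitor control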
MITF TRPM1 HTS: activators of MITF-driven TRPM1 promoter activity in SK-MEL-5 cells; hit rate 0.75% among 300,000; SK-MEL-5 TRPM1-promoter luciferase, 24 h; % of positive control, neutral wells = 0; activation, % at 12.5 µM;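 active = mean activation of at least 80% with every replicate also reaching 80%; inconclusive = mean reaches 80% but some replicate falls short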;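 also: 0% = neutral control wells and 100% = parthenolide positive control wells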
Wnt act: activates Wnt/beta-catenin signaling in a reporter cell assay; activator, plate reader; activation, % at 9.35 µM; hit rate 1.2% among 300,000; AID 743398; in the data active = activation above about 30%, passing the limit was not always enough; inconclusive = no clear call, values can overlap the other calls;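 also: 0% = neutral control wells and 100% = positive control wells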
esBAF inh: blocks esBAF chromatin remodeling in mouse ES cells | hit rate 2% among 350,000 | reporter increase, % at 12.5 µM | Bmi1-luciferase knock-in reporter, 24 h; 100% = twice the neutral-well signal; in the data active = activation above about 40%; inconclusive = no clear call, values can overlap the other calls;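 also: 0% = median of the plate's neutral control wells and 100% = double that signal; a rise in the Bmi1 reporter signal indicates esBAF inhibition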
C2C12 statin: suppressors of simvastatin-induced myotoxicity in C2C12 myotubes. ATP luminescence, 48 h; scaled: DMSO 0, geranylgeraniol control 100. rescue of ATP level, % at 7.49 µM. hit rate 0.78% among 330,000;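 active = mean ATP rescue above about 67%, or every replicate alone reaching that limit, limit read from the data, passing the limit was not always enough; inconclusive = no clear call, values can overlap the other calls; inactive = mean under the limit and some replicate under it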;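 also: myotubes were challenged with 10 µM simvastatin during compound exposure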
The depositor's hits bear a star; u = inconclusive; x = not tested or not shown. Hits are enriched below; roughly 4% of the tested compounds scored in any of these assays.

SMILES	TRPM1 prom inh	LMP1 NFkB inh	MITF TRPM1 HTS	Wnt act	esBAF inh	C2C12 statin
CC(=O)NC(c1cccc(F)c1)c1nc(-c2cc3ccccc3o2)cs1 (stereo not drawn)	x	x	x	-1.0	1.2	6.3
CC(Cc1cnccn1)NC(=O)c1cc(COc2ccc(F)cc2F)on1 (stereo not drawn)	1.6	-3.2	-3.0	-1.3	-6.2	-4.8
COc1ccc(C(=O)N/C(=C\c2ccc([N+](=O)[O-])cc2)C(=O)NC(CCSC)C(=O)O)cc1 (stereo not drawn)	-11.6	4.7	13.6	-2.8	x	x
COc1ccc(NC(=O)c2cc(F)c(F)cc2Cl)cc1Cl	-55.9	-8.1	56.2	20.0	52.2*	0.4
Cc1ccc(SC(C)c2nc(-c3ccccc3)no2)cc1 (stereo not drawn)	-21.1	58.5*	23.7	x	17.8	-10.8
C#CCCC(=O)c1ccccc1/C=[N+](\[O-])c1ccccc1	14.1	-8.4	-11.8	4.0	15.8	6.5
Cc1ccc(S(=O)(=O)N(C)C[C@H]2Oc3ccc(NC(=O)C4CC4)cc3C(=O)N([C@@H](C)CO)C[C@@H]2C)cc1	x	x	x	x	-1.0	16.9
CC(C)CC#Cc1cnc2c(c1)C(=O)N([C@H](C)CO)C[C@H](C)[C@H](CN(C)C(=O)c1ccccc1)O2	x	x	x	x	5.2	-13.0
O=C(CCn1c(=O)oc2ccccc21)N1CCc2ccccc21	-45.8	-16.0	47.3	-3.8	41.4*	4.0
Cc1ccc(-c2nc(NC(=O)c3nn(C)cc3[N+](=O)[O-])sc2C)cc1C	79.2*	-27.5	-79.3	-13.8	-74.7	-325.1
Cc1onc(-c2ccncc2)c1C(=O)O	2.5	0.3	-0.9	x	-3.5	106.1*
Nc1c2c(nc3ccccc13)CCCC2	-10.0	3.2	9.1	-2.9	-3.9	-0.1
CCCCCCCCn1ccc(=N)cc1	9.9	15.0	x	-3.6	x	x
CC(OC(=O)CNS(=O)(=O)c1ccc(C#N)cc1)C(=O)Nc1ccc(Cl)cn1 (stereo not drawn)	-1.3	0.9	1.7	1.9	x	x
Cc1cccc(C(=O)NC2CCCCCCC2)c1	-67.5	-28.6	73.1	14.7	64.6*	3.8
NC(N)=NC(=O)c1nc(Cl)c(N)nc1N	7.7	26.3	-5.2	1.2	-28.3	-11.1
Cc1ccc(N=Nc2c(C)[nH]n(C(N)=S)c2=O)cc1	-45.6	-37.1	46.2	19.4	56.9*	-3.3
COC(=O)c1oc(-c2ccccc2)nc1C	3.3	6.2	-2.8	0.2	x	x
Cc1ccccc1N(CC(=O)N/N=C/c1cc(C)n(-c2ccccc2C)c1C)S(C)(=O)=O	-9.4	1.6	8.6	x	2.7	-16.0
O=c1cc(-c2ccc3c(c2)OCCO3)oc2ccc(Cl)cc12	-0.2	-8.7	4.8	47.2*	-8.6	x
O=C(NCc1cccnc1)c1cccn1-c1ncc(C(F)(F)F)cc1Cl	-1.9	-1.6	3.5	0.2	x	x
CC1(C(=O)N/N=C/c2ccc([N+](=O)[O-])o2)CC1(Br)Br (stereo not drawn)	74.2*	-15.1	-74.2	-2.7	x	x
CCC[C@H](CN[C@@H](CNC)[C@H](C)O)NCCc1ccc(OC)cc1	-4.0	-3.5	7.7	-0.4	-5.3	-1.8
O=C1C(Cl)=C(NCCc2ccccc2)C(=O)N1CCc1ccccc1	-54.7	-19.4	50.3	8.2	u	163.9*
Oc1ccccc1-c1cc(-c2ccco2)[nH]n1	-52.2	-18.2	44.5	x	61.8*	-12.4
SMILES	TRPM1 prom inh	LMP1 NFkB inh	MITF TRPM1 HTS	Wnt act	esBAF inh	C2C12 statin
CCN(C(=O)CSc1nnc(Nc2cccc(C)c2C)s1)C1CCS(=O)(=O)C1 (stereo not drawn)	1.7	47.5*	0.5	-1.9	-3.9	-3.5
O=C(N/N=C/c1ccc(N2CCOCC2)cc1)c1ccc(NS(=O)(=O)c2cccs2)cc1	2.2	2.7	-0.7	2.7	6.5	-0.6
C=CCn1cc(/C=N/Nc2nc3ccccc3[nH]2)c2ccccc21	-47.0	-33.7	53.8	53.1*	x	x
CCn1c(SCC(=O)NCc2cccs2)nnc1-c1ccco1	-13.6	-1.6	17.0	x	-1.4	105.0*
O=C(c1ccc(F)cc1)c1ccc(-c2ccc(F)cc2)nc1	-62.6	-5.8	68.1	5.3	43.8*	0.9
CCN1/C(=C/C=C/C=C/C=C/c2sc3ccccc3[n+]2CC)Sc2ccccc21	94.8*	35.9	-94.2	-0.9	-37.6	-75.3
CCn1c(-c2nn(-c3ccc(C)cc3)ccc2=O)n[nH]c1=S	4.9	-1.4	-5.5	-1.9	x	x
Cc1cc(C)c(NC(=O)CSc2nnc(-c3ccncc3)n2Cc2ccco2)c(C)c1	15.2	-3.3	-12.7	x	3.6	14.5
Cc1ccccc1NS(=O)(=O)c1ccc(S(=O)(=O)N2CCCC2)cc1	x	2.2	x	-0.9	-2.0	12.7
CC(=O)NC(C)c1cc(Cl)c2cccnc2c1O (stereo not drawn)	10.2	8.7	-4.5	18.8	-54.0	18.9
CC(=O)Nc1cccc(NC(=O)c2cccc3cccnc23)c1	-4.9	-0.2	6.7	1.6	5.7	9.6
Cc1cccc(-n2cnc(C(=O)NC3CCCCCC3)c2)n1	-88.4	-19.5	u	x	68.1*	-61.4
Cc1cc(C)nc(NC(=O)/C=C/c2ccc(Cl)cc2Cl)c1	-87.0	-21.2	88.1*	x	65.8*	-8.3
CNC(=S)Nc1ccc([N+](=O)[O-])cc1C	-3.8	-17.6	6.4	-0.9	-7.5	3.0
Cc1cccc(S(=O)(=O)Nc2nc3ccccc3nc2NCc2ccco2)c1	7.4	2.7	-5.0	x	-4.3	22.3
CCc1nc2ccc(C(=O)NCCc3ccco3)cc2nc1CC	-83.1	-16.9	87.4*	x	52.9*	-2.6
Clc1ccccc1CSc1nnc(-c2ccncc2)o1	-88.2	-10.7	x	x	49.3*	x
Cc1cccc(NC(=O)CCCN2C(=O)c3ccccc3C2=O)n1	-4.2	0.4	x	x	-10.2	x
CNc1c2cccc(C)c2nc2c(C(=O)NCCN(C)C)cccc12	100.2*	90.5*	-99.6	4.3	x	x
Cc1ccnc(NC(=O)c2ccc(Cl)c(S(=O)(=O)N3CCCCC3)c2)c1	-32.3	16.3	32.3	20.5	57.1*	-4.3
Clc1ccc(-c2nnc(-c3ccc4ccccc4c3)o2)cc1	-32.2	-5.7	27.5	-2.1	u	0.3
COc1ccc(N2C(=O)CC(NC3CCCCNC3=O)C2=O)cc1 (stereo not drawn)	6.3	-6.7	-4.5	x	-5.1	6.5
Cc1ccc(N(C(=O)c2ccccn2)C2(C(=O)NC3CCCC3)CCCCC2)cc1	0.7	11.3	-4.4	1.5	0.6	8.2
CCC(=O)Nc1cccc(C(=O)OCC(=O)c2ccccc2Cl)c1	-68.0	-9.6	67.0	x	50.8*	-2.3

Screening results (PubChem BioAssay)
